High-throughput results from PubChem.
KB-V1 MDR tox: kills drug-selected multidrug resistant KB-V1 cells; KB-V1 MDR cells viability, CellTiter-Glo, 72 h; AID 1347076; 400,000 compounds, 3.4% hits; Potency, µM (doses to about 46.1 µM), actives largely listed as cytotoxic; also: potency is read from the fitted curve at half-maximal effect; % is scaled to controls: 0 for no effect and ±100 for the full control effect; nearly all actives have a fitted effect of over 60% in size
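Cytotoxicity toward P-gp-expressing KB-V1 cells was determined as loss of CellTiter-Glo luminescence after 72 h at 37 degrees C. Compounds were tested in quantitative HTS format across a concentration range, with curves fitted to normalized data.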
MCF10A rerep: induces DNA re-replication in MCF 10a normal breast cells; MCF 10A DNA re-replication, Hoechst nuclear intensity, 48 h; Potency, µM (titrated, usually from 46.1 µM), without a hit: at the top dose activity, positive = re-replication, hits mostly activators; 350,000 compounds, 2.9% hits; AID 624296; also: potency is read from the fitted curve at half-maximal effect; % of control where 0% means no effect; nearly all actives have a fitted effect of over 50% in size
KCNH2 3.1 inh: inhibitors of human KCNH2 3.1 potassium channel isoform | U2OS KCNH2 3.1, thallium flux FluxOr; hits give low values | activity change, % (tested at about 1.8 µM) | 340,000 compounds, 0.95% hits | AID 720553;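 active = maximum activity change below -70%; inconclusive = maximum activity change from -70% to -50%; inactive = maximum activity change above -50%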;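 also: thallium influx rate constant from kinetic fluorescence after stimulation buffer; % is scaled to controls: 0 for no effect and ±100 for the full control effect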
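U2OS cells transduced with KCNH2 3.1 mutant virus (1.77 x 10^8 /mL, 4 h), plated overnight at 37 C, loaded 45 min with FluxOr dye plus Red40 quencher. Thallium flux rate constant from kinetic reads after stimulation buffer, normalised to controls.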
KB-3-1 tox: kills parental KB-3-1 adenocarcinoma cells; KB-3-1 viability, CellTiter-Glo ATP luminescence, 72 h; Potency, µM (highest dose often 46.1 µM), most hits filed as cytotoxic; 400,000 compounds, 1.4% hits; also: potency is read from the fitted curve at half-maximal effect; % is scaled to controls: 0 for no effect and ±100 for the full control effect; nearly all actives have a fitted effect of over 60% in size
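Here the drug-naive KB-3-1 line serves as comparator for MDR sub-line selectivity; cells received compound titrations, 72 h at 37 °C, then CellTiter-Glo readout.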
hERG WT inh: blocks the wildtype human KCNH2 potassium channel; activity change, % at 1.84 µM; AID 720551; U2OS, BacMam KCNH2, thallium flux FluxOr; hits give low values; Q12809; 340,000 compounds, 0.37% hits;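 active = maximum activity change below -70%; inconclusive = maximum activity change between -70% and -50%; inactive = maximum activity change above -50%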; also: % is scaled to controls: 0 for no effect and ±100 for the full control effect
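U2OS cells transduced with wild-type KCNH2 virus are loaded with FluxOr dye for 45 min, and thallium flux is measured in kinetic reads before and after stimulation buffer. Rate constants are normalized to DMSO controls.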
SW480 rerep: inducers of DNA re-replication in SW480 colon cancer cells; SW480 DNA re-replication, Hoechst DNA content imaging, 48 h; Potency, µM (top dose mostly 46.1 µM), without a hit: at the top dose re-replication activation, usual class: activators; 340,000 compounds, 1.8% hits; also: potency is read from the fitted curve at half-maximal effect; % of control where 0% means no effect; nearly all actives have a fitted effect of over 55% in size
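250 cells/well; 23 nL cpd via pin tool; 48 hr, 37 C, 5% CO2; Hoechst 40 min; imager read of total nuclear intensity, ex 405/em 500-530 nm.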
Active calls of the source: *; i = inactive; ? = inconclusive; . = no result given; ! = not active in a repeat; [ ] = dose if it differs, or a comment. In the library only some 7.6% were active in any assay of this set; here they are far more common. Unless noted, calls follow the shape of the dose curve; as a rule, active = well fitted curve in the direction sought with a large enough effect; inconclusive = small, poorly fitted or top-dose-only effect, or another doubt; inactive = no such curve, though single readings can be large; an effect the other way counts as inactive or inconclusive.

SMILES	KB-V1 MDR tox	MCF10A rerep	KCNH2 3.1 inh	KB-3-1 tox	hERG WT inh	SW480 rerep
C#CCOC(=O)Nc1cccn(Cc2c(Cl)cccc2Cl)c1=O	?	?	-3.3	10.3µM*	0.8	?
COc1cccc(N2CCN(S(=O)(=O)c3cn(C)cn3)CC2)c1	i	1.0%	43.9	i	-4.8	0.0%
CC(C)CCN(N=O)[C@@H](Cc1ccccc1)CN(N=O)[C@@H](Cc1ccccc1)CN(C)N=O	i	0.7%	-112.7*	?	-16.1	3.4%
CCc1cc(=O)n2[nH]c(-c3ccccc3)c(-c3ccccc3)c2n1	i	?	22.9	?	1.5	20.6µM*
O=C(/C=C/c1cccc([N+](=O)[O-])c1)c1ccc([N+](=O)[O-])o1	i	1.64µM*	-6.3	?	6.1	?
O=C1CCc2cc(S(=O)(=O)NCc3ccccc3Cl)cc3c2N1CC3	?	-0.3%	6.4	i	-3.1	-3.6%
O=C(NC(c1ccco1)c1cc(Cl)c2cccnc2c1O)c1ccsc1 (stereo not given)	i	.	.	?	.	.
CCCc1cc(=O)oc2c(C)c(OS(C)(=O)=O)ccc12	?	3.6%	6.0	i	-8.0	-6.2%[9.22 µM]
Clc1cc(Cl)cc(Nc2ncn[nH]2)c1	i	-2.0%	-11.4	i	-6.9	-3.6%
COc1ccc(/C=N/N2CCN(Cc3ccccc3)CC2)cc1	i	-2.6%	23.3	i	6.2	?
COc1ccc(C(=O)N2CCN(C(C)=O)CC2)cc1S(=O)(=O)N1CCOCC1	i	2.4%	0.9	i	8.1	-7.9%
COc1cccc(N2CCN(C(=O)c3ccc(CS(=O)Cc4ccc(C)cc4)o3)CC2)c1 (stereo not given)	?	0.2%	-6.2	i	0.4	-7.8%
O=C1CCN(CCc2ccccc2)CCN1CCO	?	19.1%	-19.5	i	2.5	-13.0%[9.22 µM]
c1ccc(-c2cn3c4c(sc3n2)CCCC4)cc1	?	20.6µM*!	-0.5	?	0.9	?
O=C(NC(O)C(=O)c1ccccc1)c1ccc(F)cc1 (stereo not given)	i	16.5%	1.5	i	-1.6	5.3%
C=C1C(=O)OC2C=C(CO)CCC=C(CO)CC(OC(=O)C(C)C)C12 (stereo not given)	i	10.3µM*	4.9	?	-6.2	?
Cc1ccc2[nH]cc(CCNC(=O)c3cccnc3)c2c1	i	20.6µM*	-0.7	i	-5.9	12.1%
CCCCn1c(=O)[nH]c(=O)c2c1nc(-c1ccc(OCC)cc1)n2CC	i	15.1%	4.5	i	-1.4	-6.2%
C=CC[C@]12C=C(OC)C(=O)C(OC)=C1O[C@@H](c1ccc3c(c1)OCO3)[C@H]2C	i	1.1%	-8.3	i	2.5	-15.2%
CCCCOc1ccc(C(=O)Nc2nc3c(s2)CC(C)CC3)cc1 (stereo not given)	i	.	.	i	.	.
COc1ccc2[nH]c3c(c2c1)CCN1C(=O)C(CC(=O)NC(C)(C)C)C[C@H](C(=O)N2CCCCC2)[C@@]31C (stereo not given in full)	i	1.1%	-6.4	i	28.0	5.5%
CCCCNc1nc2c(c(=O)n(Cc3ccc(Cl)c(Cl)c3)c(=O)n2C)n1C	?	.	.	i	.	.
C[C@H](CO)N1C[C@H](C)[C@H](CN(C)C(=O)c2cc(-c3ccccc3)on2)OCc2cnnn2CCCC1=O	i	.	1.0	i	0.0	.
Cc1oc2ncn(C)c(=O)c2c1C(=O)N1CCN(c2ccc(Cl)cc2)CC1	i	.	.	i	.	.
CCc1cc2c(N=Nc3c(O)[nH]c4ccccc34)ncnc2s1	6.51µM*	?	-2.6	?	1.2	-9.3%
SMILES	KB-V1 MDR tox	MCF10A rerep	KCNH2 3.1 inh	KB-3-1 tox	hERG WT inh	SW480 rerep
CC1CN(C(=O)CN2C(=O)NC3(CCCCCC3)C2=O)CC(C)O1 (stereo not given)	i	0.5%	-89.9*	i	-0.1	-1.8%
NS(=O)(=O)c1ccc(NC(=O)COC(=O)C2CC2)cc1	i	-26.1%	2.4	i	-0.8	-5.3%
CC(C)(C)C1CCC(OCC(O)CN2CCN(Cc3ccccc3)CC2)CC1 (stereo not given)	i	41.2%	5.0	i	13.8	14.6µM*
CCOCCn1c(C)c(C(=O)OCC)c2cc(O)c3ccccc3c21	2.06µM*	14.2%	8.7	i	1.8	-1.0%
O=C(c1ccc(-c2ccccc2Cl)o1)N1CCN(S(=O)(=O)c2cccs2)CC1	20.6µM*	?	-6.7	i	-9.1	22.6%
O=S(=O)(c1ccccc1F)N1CCN(c2nc(-c3cccs3)nc3ccccc23)CC1	i	.	.	?	.	.
CCCCOC(=O)/C=C/c1ccc(OC(=O)OC)c(OC(=O)OC)c1	i	14.6µM*	2.4	?	-19.8	?
Cc1cccn2c(=O)cc(COc3ccc(NC(=O)C(C)Oc4ccccc4)cc3)nc12 (stereo not given)	i	.	.	i	.	.
Clc1ccc(-c2nc(N3CCCCC3)nc3ccccc23)cc1	i	7.94µM*	21.5	i	5.1	12.6µM*
Cc1ccccc1/C=C/C(=O)c1ccc([N+](=O)[O-])o1	?	?	-3.2	?	-9.2	?
Cc1ccccc1NC(=O)COC(=O)[C@@H]1CCCN1C(=O)c1cccs1	i	-9.1%	3.5	i	3.4	2.5%
Cc1ccccc1CN(c1ccc(C(=O)NCCC2=CCCCC2)cc1)S(C)(=O)=O	13µM*	0.7%	-1.8	?	-0.8	3.6%
CCOc1ccc(NS(=O)(=O)c2cc(OC)ccc2OC)cc1	?	-3.6%	4.0	i	1.8	0.0%
Cc1ccccc1OCC(=O)Nc1ccccc1C(=O)N1CCCCC1	?	16.0%	11.9	i	-8.2	0.1%
CCCN1C/C(=C/c2cccc([N+](=O)[O-])c2)C(=O)/C(=C/c2cccc([N+](=O)[O-])c2)C1	?	0.92µM*	5.6	?	16.7	1.64µM*
COc1ccc(Cl)cc1NS(=O)(=O)c1ccc(S(=O)(=O)N2CCCC2)cc1	i	-9.5%	4.8	i	29.7	7.7%
CCc1ccccc1NC(=O)Cn1nnc(C(=O)NCc2ccco2)c1N	?	.	.	8.2µM*	.	.
COc1ccc(-n2c(CNc3ccc(C)cc3)nnc2SCc2ccccc2)cc1	?	?	3.0	i	2.5	-10.8%
CCn1nc(NC(=O)c2ccncc2)c2cc3ccc(C)cc3nc21	9.2µM*	?	-4.0	i	6.7	6.9%
